Experimental data published in PubChem BioAssay (Tox21).
A number with no mark means an inactive call. Results filed as inconclusive are left out. A call without a number means that no potency is given here. Active and inactive are the calls of the source. Unless noted, the call rests on the fitted dose curve; in most records, active means well fitted curve in the direction sought with a large enough effect in the repeat runs; inconclusive means weak or mixed curves; inactive means no such curve, though single readings can be large; an effect the other way counts as inactive or inconclusive.

Legend:
[1] = A CellTox Green Cytotoxicity Assay to monitor cytotoxicity in HepG2 cells - 0 hour (AID 1224882); further: nearly all actives have a fitted effect of over 35% in size; further: potency means the concentration at half of the fitted maximal effect
Method in brief: (§1)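 Cytotoxicity was tracked as dead-cell DNA fluorescence in HepG2 cells treated with test compounds at 37 C; each time-point value comes from one kinetic series spanning 0, 8, 16, 24, 32 and 40 h.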

[2] = A CellTox Green Cytotoxicity Assay to monitor cytotoxicity in HepG2 cells - 32 hour (AID 1224883); further: nearly all actives have a fitted effect of over 50% in size; further: potency means the concentration at half of the fitted maximal effect
Method in brief: as §1

[3] = A CellTox Green Cytotoxicity Assay to monitor cytotoxicity in HEK293 cells - 8 hour (AID 1224884); further: nearly all actives have a fitted effect of over 35% in size; further: potency means the concentration at half of the fitted maximal effect
Method in brief: (§2)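 Real-time, in one plate: 600 HEK293 cells/well with dead-cell DNA dye, pinned compound after 5 h, 37 C incubation over 40 h; viable cells give no appreciable fluorescence.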

[4] = qHTS RealTime-Glo MT Cell Viability Assay in HepG2 cells - 16 hour (AID 1224885); further: nearly all actives have a fitted effect of over 50% in size
Method in brief: (§3)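 qHTS, HepG2, 600 cells/well, RealTime-Glo (NanoLuc + prosubstrate) added with cells; 5 h preincubation; DMSO compound addition; 37 C; luminescence at 0/8/16/24/32/40 h.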

[5] = qHTS RealTime-Glo MT Cell Viability Assay in HEK293 cells - 24 hour (AID 1224886); further: top concentration of the series differs between compounds; nearly all actives have a fitted effect of over 50% in size
Method in brief: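 Assay medium contained NanoLuc luciferase plus cell-permeant prosubstrate, added with HEK293 cells at 600 cells/well. After 5 h at 37 C/5% CO2 compounds were added; plates stayed at 37 C for 40 h with serial luminescence reads.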

[6] = qHTS RealTime-Glo MT Cell Viability Assay in HEK293 cells - 8 hour (AID 1224887); further: top concentration of the series differs between compounds; nearly all actives have a fitted effect of over 50% in size
Method in brief: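 Kinetic, non-lysing viability readout. Seed HEK293 (600/well) with reagent, incubate 5 h at 37 C/5% CO2, pin 23 nL compound in DMSO, incubate at 37 C, read luminescence at 0, 8, 16, 24, 32, 40 h.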

[7] = qHTS RealTime-Glo MT Cell Viability Assay in HepG2 cells - 0 hour (AID 1224889); further: nearly all actives have a fitted effect of over 50% in size; further: potency means the concentration at half of the fitted maximal effect
Method in brief: as §3

[8] = A CellTox Green Cytotoxicity Assay to monitor cytotoxicity in HepG2 cells - 8 hour (AID 1224890); further: nearly all actives have a fitted effect of over 45% in size; further: potency means the concentration at half of the fitted maximal effect
Method in brief: as §1

[9] = qHTS assay to identify small molecule antagonists of the estrogen receptor alpha (ER-alpha) signaling pathway using the BG1 cell line in the presence of 0.1 nM 17-beta-estradiol - cell viability counter screen (AID 1259241); further: nearly all actives have a fitted effect of over 40% in size
Method in brief: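 The cell line endogenously expresses full-length ER-alpha and carries four EREs driving luciferase. Cells are cultured 5 days hormone-free, treated 22 hr with compounds and 0.1 nM estradiol, then viability is read by fluorescence.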

[10] = target: Estrogen receptor (Homo sapiens) (UniProt P03372); test: qHTS assay to identify small molecule antagonists of the estrogen receptor alpha (ER-alpha) signaling pathway using the BG1 cell line in the presence of 0.1 nM 17-beta-estradiol (AID 1259244); further: nearly all actives have a fitted effect of over 50% in size
Method in brief: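 Luciferase signal from VM7Luc4E2 ERE-reporter cells, co-dosed with test compound and 0.1 nM final 17beta-estradiol for 22 h, read with ONE-Glo.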

[11] = qHTS assay to identify small molecule phospholipidosis (PLD) inducers (AID 1259344; active means well fitted curve in the direction sought with a large enough effect; an effect the other way counts as inactive or inconclusive)
Method in brief: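 After 4 h attachment on collagen I, HepG2 cells were dosed with compound alongside LipidTOX Red, kept 24 h at 37 C, fixed, and imaged for lamellar phospholipid pits.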

[12] = qHTS assay to identify small molecule HDAC inhibitors (AID 1259364);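 further: wild-type HCT-116 cells with endogenous class I/II HDAC activity; top concentration of the series differs between compounds; nearly all actives have a fitted effect of over 45% in size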
Method in brief: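 HCT-116 wt cells, 1,500/well, overnight attach. Compounds (DMSO) 2 h, 37 °C. HDAC-Glo I/II, 30 min RT. Luminescence.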

[13] = qHTS assay to identify small molecule HDAC inhibitors - cell viability counter screen (AID 1259365)
Method in brief: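 Viability readout: CellTiter-Glo luminescence. Wild-type HCT-116 cells, 2hr compound treatment following overnight attachment at 37 C.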

[14] = qHTS assay to identify small molecule agonists of the sonic hedgehog signaling (Shh) pathway - cell viability counter screen (AID 1259366); further: nearly all actives have a fitted effect of over 50% in size
Method in brief: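 Viability measured fluorometrically (CellTiter-Fluor, 1hr, 37C) in 3T3 Gli1-Luc reporter cells after 23hr compound exposure within a 24hr incubation at 37C/5% CO2.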

[15] = qHTS assay to identify small molecule antagonists of the sonic hedgehog signaling (Shh) pathway - cell viability counter screen (AID 1259367); further: nearly all actives have a fitted effect of over 55% in size; further: potency means the concentration at half of the fitted maximal effect
Method in brief: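 Conditioned medium drove Shh signaling in 3T3 Gli1-Luc cells exposed to compounds at 37C and 5% CO2. Viability was determined from CellTiter-Fluor fluorescence, with reagent incubated 1 hr after 23 hr of treatment.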

[16] = qHTS assay to identify small molecule agonists of the sonic hedgehog signaling (Shh) pathway (AID 1259368; calls by dose curve;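 further: NIH/3T3-derived 3T3Gli1-Luc cells carrying a stable Gli1-driven firefly luciferase reporter; series mostly up to about 92 µM; nearly all actives have a fitted effect of over 15% in size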)
Method in brief: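 Following a 24 hr incubation with DMSO-dissolved compounds at 37 C, 5% CO2, Gli1-Luc NIH/3T3-derived cells received luciferase reagent for 30 min at room temperature prior to luminescence measurement.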

[17] = qHTS assay to identify small molecule antagonists of the sonic hedgehog signaling (Shh) pathway (AID 1259369; calls by dose curve; further: nearly all actives have a fitted effect of over 45% in size; further: potency means the concentration at half of the fitted maximal effect)
Method in brief: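 Read-out is luminescence from a firefly luciferase gene controlled by the Gli1 response element, in 3T3Gli1-Luc cells pre-incubated 4hr then exposed to compounds and conditioned medium for 24hr.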

[18] = qHTS assay to identify small molecule antagonists of the androgen receptor (AR) signaling pathway using the MDA cell line in the presence of 0.5 nM R1881 - cell viability counter screen (AID 1259242); further: nearly all actives have a fitted effect of over 45% in size
Method in brief: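 Cells seeded at 3,000/well and allowed 5 hr at 37C, 0% CO2 before compound transfer and R1881 (0.5 nM final) addition; 16 hr later, live-cell protease fluorescence indicated cytotoxicity.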

[19] = A CellTox Green Cytotoxicity Assay to monitor cytotoxicity in HEK293 cells - 16 hour (AID 1224888); further: nearly all actives have a fitted effect of over 35% in size
Method in brief: as §2

[20] = target: Androgen receptor (Homo sapiens) (UniProt P10275); test: qHTS assay to identify small molecule antagonists of the androgen receptor (AR) signaling pathway using the MDA cell line in the presence of 0.5 nM R1881 (AID 1259243); further: nearly all actives have a fitted effect of over 50% in size; further: potency means the concentration at half of the fitted maximal effect
Method in brief: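 Luminescence from an AR/GR-responsive MMTV-luciferase construct in MDA-kb2 breast carcinoma cells, read 30 min after ONE-Glo, following 16 hr co-treatment with compounds and 0.5 nM R1881.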

Chain of Estrogen receptor (Homo sapiens) (P03372 whole entry, looked up): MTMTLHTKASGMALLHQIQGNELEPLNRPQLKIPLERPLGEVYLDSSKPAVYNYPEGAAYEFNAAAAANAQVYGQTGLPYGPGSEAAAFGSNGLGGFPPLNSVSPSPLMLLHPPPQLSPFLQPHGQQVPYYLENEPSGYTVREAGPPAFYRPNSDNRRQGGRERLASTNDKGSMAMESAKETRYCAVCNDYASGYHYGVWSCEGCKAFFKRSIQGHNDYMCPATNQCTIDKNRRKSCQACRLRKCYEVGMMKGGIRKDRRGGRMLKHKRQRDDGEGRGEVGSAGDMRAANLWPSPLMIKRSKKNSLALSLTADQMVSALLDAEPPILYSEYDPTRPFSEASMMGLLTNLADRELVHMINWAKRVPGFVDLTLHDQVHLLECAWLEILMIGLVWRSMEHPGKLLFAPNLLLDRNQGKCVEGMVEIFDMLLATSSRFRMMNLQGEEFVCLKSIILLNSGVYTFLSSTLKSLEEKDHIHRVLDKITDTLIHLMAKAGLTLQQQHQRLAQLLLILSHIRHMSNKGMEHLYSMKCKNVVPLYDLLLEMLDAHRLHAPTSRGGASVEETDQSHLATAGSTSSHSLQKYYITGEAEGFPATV
Chain of Androgen receptor (Homo sapiens) (P10275 whole entry, looked up): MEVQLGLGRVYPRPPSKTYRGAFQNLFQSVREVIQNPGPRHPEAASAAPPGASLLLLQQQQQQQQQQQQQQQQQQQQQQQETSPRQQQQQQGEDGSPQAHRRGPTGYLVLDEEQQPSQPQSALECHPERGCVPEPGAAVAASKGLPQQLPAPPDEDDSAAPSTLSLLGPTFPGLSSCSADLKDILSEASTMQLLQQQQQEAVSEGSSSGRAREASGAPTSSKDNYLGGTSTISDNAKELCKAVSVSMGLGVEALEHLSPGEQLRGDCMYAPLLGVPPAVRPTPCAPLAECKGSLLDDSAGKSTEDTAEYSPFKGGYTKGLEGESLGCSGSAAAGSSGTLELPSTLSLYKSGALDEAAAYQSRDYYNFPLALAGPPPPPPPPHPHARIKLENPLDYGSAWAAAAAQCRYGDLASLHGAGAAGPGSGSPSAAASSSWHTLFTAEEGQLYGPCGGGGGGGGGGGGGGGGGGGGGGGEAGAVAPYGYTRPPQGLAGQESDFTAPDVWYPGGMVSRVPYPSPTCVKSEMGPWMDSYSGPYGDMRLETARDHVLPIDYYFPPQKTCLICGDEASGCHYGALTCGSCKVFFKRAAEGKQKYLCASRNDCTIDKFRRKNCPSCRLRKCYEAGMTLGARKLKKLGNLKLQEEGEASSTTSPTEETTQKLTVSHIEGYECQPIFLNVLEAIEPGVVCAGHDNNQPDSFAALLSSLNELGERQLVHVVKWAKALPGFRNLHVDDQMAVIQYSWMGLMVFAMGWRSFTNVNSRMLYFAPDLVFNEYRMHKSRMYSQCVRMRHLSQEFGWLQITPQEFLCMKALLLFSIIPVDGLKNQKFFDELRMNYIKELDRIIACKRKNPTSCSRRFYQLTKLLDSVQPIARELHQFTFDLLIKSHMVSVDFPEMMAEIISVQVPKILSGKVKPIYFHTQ

Structure (SMILES): CC(C)(C)C(O)/C=C/c1ccc2c(c1)OCO2 (stereo not given)
- Potency [1]: inactive
- Potency [2]: inactive
- Potency [3]: inactive
- Potency [4]: inactive
- Potency [5]: inactive
- Potency [6]: inactive
- Potency [7]: inactive
- Potency [8]: inactive
- Potency [9]: inactive
- Potency [10]: inactive
- Potency [11]: inactive
- Potency [12]: inactive
- Potency [13]: inactive
- Potency [14]: inactive
- Potency [15]: inactive
- Potency [16]: inactive
- Potency [17]: inactive

Structure (SMILES): O=C(O)CCC(=O)OC[C@@H](NC(=O)C(Cl)Cl)[C@H](O)c1ccc([N+](=O)[O-])cc1
- Potency [1]: 19 µM (active)
- Potency [2]: 12 µM (active)
- Potency [3]: 21.3 µM (active)
- Potency [4]: inactive
- Potency [5]: inactive
- Potency [6]: inactive
- Potency [7]: inactive
- Potency [8]: 21.3 µM (active)
- Potency [9]: inactive
- Potency [18]: inactive
- Potency [11]: inactive
- Potency [12]: inactive
- Potency [13]: inactive
- Potency [14]: inactive
- Potency [15]: inactive
- Potency [16]: inactive
- Potency [17]: inactive

Structure (SMILES): O=C(NS(=O)(=O)/C=C/c1ccccc1)c1ccc(F)cc1Cl
- Potency [1]: inactive
- Potency [2]: 54.9 µM (active)
- Potency [3]: inactive
- Potency [4]: inactive
- Potency [5]: inactive
- Potency [6]: inactive
- Potency [7]: 19.5 µM (active)
- Potency [8]: inactive
- Potency [9]: inactive
- Potency [18]: inactive
- Potency [10]: inactive
- Potency [12]: inactive
- Potency [13]: inactive
- Potency [14]: inactive
- Potency [15]: inactive
- Potency [16]: inactive
- Potency [17]: inactive

Structure (SMILES): O=P(O)(O)Oc1ccccc1
- Potency [1]: inactive
- Potency [2]: inactive
- Potency [3]: inactive
- Potency [4]: inactive
- Potency [5]: inactive
- Potency [6]: inactive
- Potency [7]: inactive
- Potency [8]: inactive
- Potency [9]: inactive
- Potency [18]: inactive
- Potency [10]: inactive
- Potency [12]: inactive
- Potency [13]: inactive
- Potency [14]: inactive
- Potency [15]: inactive

Structure (SMILES): CC(C)CC(O)CC(C)C
- Potency [1]: inactive
- Potency [2]: inactive
- Potency [3]: inactive
- Potency [4]: inactive
- Potency [5]: inactive
- Potency [6]: inactive
- Potency [7]: inactive
- Potency [8]: inactive
- Potency [9]: inactive
- Potency [18]: inactive
- Potency [10]: inactive
- Potency [12]: inactive
- Potency [13]: inactive
- Potency [14]: inactive
- Potency [15]: inactive
- Potency [16]: inactive
- Potency [17]: inactive

Structure (SMILES): O=C(O)CN1C(=O)c2cccc3cccc(c23)C1=O
- Potency [1]: inactive
- Potency [2]: inactive
- Potency [3]: inactive
- Potency [4]: inactive
- Potency [5]: inactive
- Potency [19]: inactive
- Potency [7]: inactive
- Potency [8]: inactive
- Potency [9]: inactive
- Potency [18]: inactive
- Potency [11]: inactive
- Potency [12]: inactive
- Potency [13]: inactive
- Potency [14]: inactive
- Potency [15]: inactive
- Potency [16]: inactive
- Potency [17]: inactive

Structure (SMILES): N[C@@H](Cc1cc(I)c(O)c(I)c1)C(=O)O
- Potency [1]: inactive
- Potency [2]: inactive
- Potency [3]: inactive
- Potency [4]: inactive
- Potency [5]: inactive
- Potency [6]: inactive
- Potency [7]: inactive
- Potency [9]: inactive
- Potency [18]: inactive
- Potency [10]: inactive
- Potency [11]: inactive
- Potency [12]: inactive
- Potency [14]: inactive
- Potency [15]: inactive
- Potency [16]: inactive
- Potency [17]: inactive

Structure (SMILES): Nc1ccc(S(=O)(=O)NCc2ccccc2)cc1
- Potency [1]: inactive
- Potency [2]: inactive
- Potency [3]: inactive
- Potency [4]: inactive
- Potency [5]: inactive
- Potency [6]: inactive
- Potency [7]: inactive
- Potency [8]: inactive
- Potency [9]: inactive
- Potency [18]: inactive
- Potency [11]: inactive
- Potency [12]: inactive
- Potency [13]: inactive
- Potency [14]: inactive
- Potency [15]: inactive
- Potency [16]: inactive
- Potency [17]: inactive

Structure (SMILES): COc1cc(NS(=O)(=O)c2ccc(N)cc2)nc(C)n1
- Potency [1]: inactive
- Potency [2]: inactive
- Potency [3]: inactive
- Potency [4]: inactive
- Potency [5]: inactive
- Potency [6]: inactive
- Potency [7]: inactive
- Potency [8]: inactive
- Potency [9]: inactive
- Potency [18]: inactive
- Potency [10]: inactive
- PLD induction [11]: -3.88% [at 7.66 µM]
- Potency [12]: inactive
- Potency [13]: inactive
- Potency [14]: inactive
- Potency [15]: inactive
- Potency [17]: inactive

Structure (SMILES): NC(=O)c1ccccc1[N+](=O)[O-]
- Potency [1]: inactive
- Potency [2]: inactive
- Potency [3]: inactive
- Potency [4]: inactive
- Potency [5]: inactive
- Potency [6]: inactive
- Potency [7]: inactive
- Potency [8]: inactive
- Potency [9]: inactive
- Potency [10]: inactive
- Potency [12]: inactive
- Potency [13]: inactive
- Potency [14]: inactive
- Potency [15]: inactive
- Potency [16]: inactive
- Potency [17]: inactive

Structure (SMILES): CNc1c2c(nn1C)CCCC2
- Potency [1]: inactive
- Potency [2]: inactive
- Potency [3]: inactive
- Potency [4]: inactive
- Potency [5]: inactive
- Potency [19]: inactive
- Potency [7]: inactive
- Potency [8]: inactive
- Potency [9]: inactive
- Potency [18]: inactive
- Potency [10]: inactive
- Potency [11]: inactive
- Potency [12]: inactive
- Potency [13]: inactive
- Potency [14]: inactive
- Potency [15]: inactive
- Potency [16]: inactive
- Potency [17]: inactive

Structure (SMILES): O=C(O)c1cc(Cl)cc(Cl)c1O
- Potency [1]: inactive
- Potency [2]: inactive
- Potency [3]: inactive
- Potency [4]: inactive
- Potency [5]: inactive
- Potency [19]: inactive
- Potency [7]: inactive
- Potency [8]: inactive
- Potency [9]: inactive
- Potency [18]: inactive
- Potency [20]: inactive
- Potency [14]: inactive
- Potency [15]: inactive

Structure (SMILES): CC(C)N(C)C
- Potency [1]: inactive
- Potency [2]: inactive
- Potency [3]: inactive
- Potency [4]: inactive
- Potency [5]: inactive
- Potency [19]: inactive
- Potency [7]: inactive
- Potency [8]: inactive
- Potency [9]: inactive
- Potency [18]: inactive
- Potency [10]: inactive
- Potency [12]: inactive
- Potency [13]: inactive
- Potency [14]: inactive
- Potency [15]: inactive
- Potency [17]: inactive

Structure (SMILES): O=C(c1ccccc1)c1ccc(O)cc1
- Potency [1]: inactive
- Potency [2]: inactive
- Potency [3]: inactive
- Potency [4]: inactive
- Potency [5]: inactive
- Potency [19]: inactive
- Potency [7]: inactive
- Potency [8]: inactive
- Potency [9]: inactive
- Potency [18]: inactive
- Potency [20]: 24.6 µM (active)
- Potency [12]: inactive
- Potency [13]: inactive
- Potency [14]: inactive
- Potency [15]: 49.1 µM (active)
- Potency [16]: inactive
- Potency [17]: 15.5 µM (active)

Structure (SMILES): ClC1=C(Cl)C1(Cl)Cl
- Potency [1]: inactive
- Potency [2]: inactive
- Potency [3]: inactive
- Potency [4]: inactive
- Potency [5]: inactive
- Potency [6]: inactive
- Potency [7]: inactive
- Potency [9]: inactive
- Potency [10]: inactive
- Potency [12]: inactive
- Potency [13]: inactive
- Potency [14]: inactive
- Potency [15]: inactive
- Potency [16]: inactive
- Potency [17]: inactive
